Assay outcomes (PubChem BioAssay)
Rce1 inh = yeast Rce1p protease inhibitors, primary screen, biochemical, fluorescence, cell-free homogeneous. calls only. yeast membranes, quenched prenylated peptide cleavage fluorescence. 290,000 compounds, 0.27% hits. AID 2563, 2010. CAAX prenyl protease 2 (Saccharomyces cerevisiae (strain ATCC 204508 / S288c)), Q03530;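 active = fall in fluorescence gain of 50% or more versus controls, with final raw signal at or below 3038400; inconclusive = same 50% fall but final raw signal above 3038400; inactive = fall in fluorescence gain under 50%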
Target sequence (Q03530 whole entry, looked up): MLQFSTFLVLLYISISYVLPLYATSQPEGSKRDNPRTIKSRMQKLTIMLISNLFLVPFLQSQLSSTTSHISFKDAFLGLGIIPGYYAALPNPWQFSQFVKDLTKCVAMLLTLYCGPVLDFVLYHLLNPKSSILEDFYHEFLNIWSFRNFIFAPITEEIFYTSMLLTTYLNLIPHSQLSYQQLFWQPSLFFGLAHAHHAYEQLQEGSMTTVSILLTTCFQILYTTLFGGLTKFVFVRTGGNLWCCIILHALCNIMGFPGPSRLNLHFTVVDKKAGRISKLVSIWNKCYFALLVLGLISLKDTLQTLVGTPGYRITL
GRK2 aptamer HTS = compounds blocking aptamer binding on GRK2 – biochemical, human GRK2, bead flow cytometry, HTS, primary screen. Beta-adrenergic receptor kinase 1 (Homo sapiens), P25098. FAM-aptamer displacement from GRK2. inhibition of aptamer binding, % at 10 µM. 330,000 compounds, 0.59% hits. AID 488847, 2010;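 active = inhibition of aptamer binding above 40%, roughly 3 SD of noise, on plates passing a quality check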;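 note: median bead fluorescence of bound FAM aptamer so fluorescent compounds give negative values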
Efflux pump mplx = inhibitors of Candida efflux pumps in yeast, primary screen, S. cerevisiae, Nile Red, multiplex; 330,000 compounds, 0.44% hits; inhibition, % at 10 µM; AID 485275, 2010; S. cerevisiae Candida pump triplex;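 active = plate passing quality check with inhibition over a set limit, or well fluorescence over plate mean plus 4 SD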;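 note: Nile Red retained in pooled yeast measured as flow cytometry median fluorescence; higher means more Nile Red kept so more efflux inhibition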
Rtt109 HAT inh = inhibitors of C. albicans Rtt109/Vps75 HAT, primary screen, biochemical, ThioGlo CoA-SH fluorescence, plate reader; purified Rtt109/Vps75, 4 h; inhibition, % at 34.9 µM; 330,000 compounds, 0.16% hits; Histone acetyltransferase RTT109 (Candida albicans (strain SC5314 / ATCC MYA-2876)), …;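 active = inhibition of at least 50% in every replicate; inconclusive = best replicate reaches 50% inhibition but some replicates fall short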
ALR H2O2 inh = inhibitors of human ALR sulfhydryl oxidase, primary screen, biochemical, H2O2 detection, HRP-luminol luminescence, single point; purified ALR, DTT oxidation; inhibition, % (test concentration not listed); 290,000 compounds, 3.8% hits; AID 485317, 2010;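 active = mean replicate inhibition above about 79%, with every replicate also reaching it, limit read from the data; inconclusive = only one of the two criteria met; inactive = mean below limit and not every replicate reaching it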
HDAC3 inhib = HDAC3 deacetylase inhibitors, primary screen, biochemical, fluorescence, cell-free homogeneous; 320,000 compounds, 0.15% hits; Histone deacetylase 3 (Homo sapiens), O15379; recombinant HDAC3, fluorogenic peptide/trypsin coupled; inhibition, % at 8.3 µM; in the data active = inhibition above about 26%, passing the limit was not always enough; inconclusive = no clear call, values can overlap the other calls
Target sequence (O15379 whole entry, looked up): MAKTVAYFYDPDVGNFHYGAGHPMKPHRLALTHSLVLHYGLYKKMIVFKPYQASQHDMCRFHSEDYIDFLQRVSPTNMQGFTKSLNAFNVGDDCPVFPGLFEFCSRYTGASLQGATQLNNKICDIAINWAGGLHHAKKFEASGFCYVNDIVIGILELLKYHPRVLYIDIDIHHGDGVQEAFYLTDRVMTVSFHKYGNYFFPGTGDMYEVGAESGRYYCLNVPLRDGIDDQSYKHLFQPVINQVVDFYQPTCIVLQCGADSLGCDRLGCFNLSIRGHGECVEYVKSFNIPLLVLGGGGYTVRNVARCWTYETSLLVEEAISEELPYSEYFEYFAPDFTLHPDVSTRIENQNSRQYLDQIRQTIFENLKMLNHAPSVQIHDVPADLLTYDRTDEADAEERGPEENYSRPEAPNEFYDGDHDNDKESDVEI
Yeast cmpd fluor = counter-screen for efflux pump inhibitors: compound fluorescence. S. cerevisiae AD/pABC3, flow cytometry. fluorescence ratio to DMSO, % at 10 µM. 1,700 compounds, 4% hits. shares compounds with Efflux pump mplx;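 active = fluorescence ratio to DMSO above its plate's cutoff, the plate mean ratio plus 5 SD, cut at about 210% in these data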;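 note: unstained yeast with no Nile Red so the signal is compound autofluorescence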
CaMdr1 efflux inh = inhibitors of Candida albicans Mdr1 efflux, confirmation, flow cytometry, singleplex, Cherry Pick1 set; 1,700 compounds, 1% hits; AID 588518, 2011; S. cerevisiae AD/CaMDR1, Nile Red efflux; shares compounds with Efflux pump mplx; inhibition, % at 10 µM; in the data active = inhibition above about 26%;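 note: higher means more Nile Red retained so more efflux inhibition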
Cdr2 pump inh = inhibitors of Candida albicans Cdr2 efflux pump, confirmation, S. cerevisiae AD/CaCDR2, flow cytometry, cherry pick 1, singleplex; Nile Red retention; AID 588520, 2011; shares compounds with Efflux pump mplx; Nile Red retention ratio vs DMSO, % at 10 µM; 1,700 compounds, 4% hits; in the data active = Nile Red retention ratio vs DMSO above about 190%;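 note: higher ratio means more blocking of Cdr2 efflux of the dye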
Cdr1 pump inh = inhibitors of Candida albicans Cdr1 efflux pump, confirmation, S. cerevisiae AD/CaCDR1, flow cytometry, cherry pick 1, singleplex | inhibition, % at 10 µM | shares compounds with Efflux pump mplx | Nile Red efflux | 1,700 compounds, 1% hits | AID 588522, 2011;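 active = inhibition above the screen-wide mean plus twice its standard deviation, cut at about 32% in these data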
Each line names hits and unclear results; the compound was inactive in the other large screens (follow-up assays come after a bar, where shown). Only some compounds are listed: those with a hit (about 4.5% of all), similar ones and a draw of the others.

COCCNC(=O)c1sc2ncn(CC(=O)N3CCCCC3)c(=O)c2c1C	Efflux pump mplx 1.8 | Yeast cmpd fluor inactive | CaMdr1 efflux inh inactive | Cdr2 pump inh inactive | Cdr1 pump inh inactive
OCCC1CN(Cc2nc3ccccc3s2)CCN1CCc1ccccc1 (centres undefined)	none (no result: ALR H2O2 inh)
O=C(Nc1ccnc(-c2cccnc2)n1)c1cccc(Cl)c1Cl	Efflux pump mplx 1.0 | Yeast cmpd fluor inactive | CaMdr1 efflux inh inactive | Cdr2 pump inh inactive | Cdr1 pump inh inactive
COc1ccc(/C=N/N=C2/NC(=O)C(CC(=O)O)S2)cc1OCc1ccc(Cl)cc1 (centres undefined)	Efflux pump mplx 12.7 | Yeast cmpd fluor inactive | CaMdr1 efflux inh inactive | Cdr2 pump inh inactive | Cdr1 pump inh inactive
O=C(CCCOc1ccccc1)Nc1cccc(S(=O)(=O)N2CCCCCC2)c1	none (no result: Rce1 inh)
COc1ccc(Nc2nnc(Cc3ccc(Cl)cc3)c(=O)[nH]2)c(OC)c1	none
O=C(CN1CCCc2ccccc21)N/N=C/c1c(O)ccc2ccccc12	Efflux pump mplx 13 | Yeast cmpd fluor inactive | CaMdr1 efflux inh inactive | Cdr2 pump inh inactive | Cdr1 pump inh inactive
O=C(CN1CCN(c2cccc(C(F)(F)F)c2)CC1)N(C1CCCC1)C1CCS(=O)(=O)C1 (centres undefined)	none (no result: Rce1 inh, ALR H2O2 inh)
O=C1c2ccccc2C(=O)N1CN(C(=O)COc1ccccc1)c1ccc(F)cc1	Efflux pump mplx 8.0 | Yeast cmpd fluor inactive | CaMdr1 efflux inh inactive | Cdr2 pump inh inactive | Cdr1 pump inh inactive
O=S(=O)(Nc1ccc(-c2csc(-c3ccccc3)n2)cc1)c1ccc(F)cc1	none
Cc1nc2ccccc2n1CCc1nc2c3ccccc3nc(SCC(=O)NCc3ccco3)n2n1	Efflux pump mplx 1.2 | Yeast cmpd fluor inactive | CaMdr1 efflux inh inactive | Cdr2 pump inh inactive | Cdr1 pump inh inactive
Cc1ccc(OCc2cc(C(=O)NC3CCc4ccccc43)no2)cn1 (centres undefined)	none
CCCCC(CC)CN=C(N)NC(N)=NCCCCCCN=C(N)NC(N)=NCC(CC)CCCC (centres undefined)	Efflux pump mplx 2.2, HDAC3 inhib inconclusive (no result: Rce1 inh) | Yeast cmpd fluor inactive | CaMdr1 efflux inh inactive | Cdr2 pump inh inactive | Cdr1 pump inh inactive
COc1ccccc1CC1CC(=O)N(c2cccc(Cl)c2C)C1=O (centres undefined)	none
CN(CC(=O)Nc1c(Cl)cccc1Cl)C(=O)CCNS(=O)(=O)c1ccccc1C(F)(F)F	none
COc1ccc(/C=C/c2ccc3ccccc3[n+]2C)cc1OC	Efflux pump mplx 1.1 (no result: Rtt109 HAT inh) | Yeast cmpd fluor inactive | CaMdr1 efflux inh inactive | Cdr2 pump inh inactive | Cdr1 pump inh inactive
O=C1CCN(Cc2ccc(Cl)cc2)N1	Efflux pump mplx 2.1 | Yeast cmpd fluor inactive | CaMdr1 efflux inh inactive | Cdr2 pump inh inactive | Cdr1 pump inh inactive
CCCC(=O)Nc1ccccc1NC(=O)c1ccc(OC)cc1	none
O=C(C1CCC1)N1CCc2cc(S(=O)(=O)NCCN3CCN(c4ccccc4F)CC3)ccc21	Efflux pump mplx 1.1 | Yeast cmpd fluor inactive | CaMdr1 efflux inh inactive | Cdr2 pump inh inactive | Cdr1 pump inh inactive
Cc1ccc(S(=O)(=O)Nc2cc(C)c(O)c(Sc3n[nH]c(C)n3)c2)cc1	none | Yeast cmpd fluor inactive | CaMdr1 efflux inh inactive | Cdr2 pump inh inactive | Cdr1 pump inh inactive
Cc1cc(C)c(C(=O)CSC2=NC(N)=C(C#N)C3(CCCCC3)C2C(N)=O)cc1C (centres undefined)	Efflux pump mplx 1.3 | Yeast cmpd fluor inactive | CaMdr1 efflux inh inactive | Cdr2 pump inh inactive | Cdr1 pump inh inactive
COc1ccc(C(=O)Cc2nnc(C)s2)c(OC)c1	Efflux pump mplx 8.0 | Yeast cmpd fluor inactive | CaMdr1 efflux inh inactive | Cdr2 pump inh inactive | Cdr1 pump inh inactive
O=C(O)c1ccc(N2C(=O)/C(=C/c3ccc(-c4ccc([N+](=O)[O-])cc4)o3)C=C2c2ccccc2)cc1	Efflux pump mplx 4.7 | Yeast cmpd fluor 733.8 | CaMdr1 efflux inh inactive | Cdr2 pump inh active | Cdr1 pump inh inactive
CCN(Cc1ccccc1)S(=O)(=O)c1ccc(OC)cc1	none
CCC1(c2ccc(OC)cc2)NC(=O)N(CC(=O)c2ccc3c(c2)OCCO3)C1=O (centres undefined)	none (no result: Rce1 inh, ALR H2O2 inh)
O=C(NCc1cccc(Cl)c1)NC(=O)c1csc([N+](=O)[O-])c1	Efflux pump mplx 0.9 | Yeast cmpd fluor inactive | CaMdr1 efflux inh inactive | Cdr2 pump inh inactive | Cdr1 pump inh inactive
CCc1cccc(C)c1NC(=O)c1ccc(CN2CCc3ccccc3C2)cc1	Efflux pump mplx 21.8 | Yeast cmpd fluor inactive | CaMdr1 efflux inh inactive | Cdr2 pump inh inactive | Cdr1 pump inh inactive
CCc1cc(=O)[nH]c(SCC(=O)Nc2ccc3c(c2)OCCO3)n1	none (no result: ALR H2O2 inh, HDAC3 inhib)
Cc1ccc(NC(=S)NCc2cccn2C)cc1	Efflux pump mplx 1.2 | Yeast cmpd fluor inactive | CaMdr1 efflux inh inactive | Cdr2 pump inh inactive | Cdr1 pump inh inactive
Cc1cc2ccccc2n2c(SCC(=O)Nc3ccc(S(=O)(=O)N4CCCCC4)cc3)nnc12	none
Cn1c(NC(=O)/C=C/c2ccccc2)cc(=O)n(C)c1=O	none
COc1ccc(N=c2ssnc2Cl)cc1	HDAC3 inhib inconclusive
CC(Sc1nc2ccccc2c(=O)n1CCCN1CCOCC1)C(=O)N1CCc2ccccc21 (centres undefined)	none (no result: Rce1 inh, GRK2 aptamer HTS, Efflux pump mplx, ALR H2O2 inh, HDAC3 inhib)
O=C(NNC(=O)C1COc2ccccc2O1)c1cccc([N+](=O)[O-])c1 (centres undefined)	Efflux pump mplx 1.2 | Yeast cmpd fluor inactive | CaMdr1 efflux inh inactive | Cdr2 pump inh inactive | Cdr1 pump inh inactive
CSCCC(NC(=O)c1ccccc1Cl)C(=O)N(C)Cc1cccs1 (centres undefined)	Efflux pump mplx 5.5 | Yeast cmpd fluor inactive | CaMdr1 efflux inh inactive | Cdr2 pump inh inactive | Cdr1 pump inh inactive
CC(C)(C)OC(=O)NCCCCCc1nnc(SCC(N)=O)o1	none (no result: ALR H2O2 inh)
N#C/C(=C\c1ccc([N+](=O)[O-])o1)C(=O)Nc1ccc(F)cc1	Efflux pump mplx 1.6 | Yeast cmpd fluor 275 | CaMdr1 efflux inh inactive | Cdr2 pump inh inactive | Cdr1 pump inh inactive
COc1ccc(N2CCN(C(=O)CSc3ccccc3)CC2)cc1	none
